TSG101-PTAP inh = blocks PTAP/TSG101 interaction to inhibit HIV-1 budding. Potency, µM (top dose mostly 115 µM), most hits filed as inhibitors. 340,000 tested, under 10 active. Fluorescence polarization, FITC-PTAP peptide / Tsg101 binding. Q99816. AID 493005; active = well fitted inhibition curve with a large enough effect in the main read-out, with a control signal flat, not every such curve was filed as active; inconclusive = small, poorly fitted or top-dose-only effect, or effect the other way, or a change in a side signal; inactive = no such curve, though single readings can be large or run the other way
Target sequence (Q99816 whole entry, looked up): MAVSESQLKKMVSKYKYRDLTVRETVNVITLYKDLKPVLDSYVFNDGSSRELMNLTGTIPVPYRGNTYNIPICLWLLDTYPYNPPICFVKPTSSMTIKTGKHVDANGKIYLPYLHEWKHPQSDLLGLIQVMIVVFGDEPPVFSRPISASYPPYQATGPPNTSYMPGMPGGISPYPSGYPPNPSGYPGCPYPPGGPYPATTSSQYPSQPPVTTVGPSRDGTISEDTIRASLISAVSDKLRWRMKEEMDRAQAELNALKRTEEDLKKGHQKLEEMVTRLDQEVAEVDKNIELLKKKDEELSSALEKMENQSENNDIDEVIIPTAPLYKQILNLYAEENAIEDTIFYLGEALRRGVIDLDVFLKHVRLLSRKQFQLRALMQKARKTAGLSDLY
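Steps: Tsg101 binding domain dispensed (10 uM final), compounds pinned in DMSO, FITC-labeled PTAP-motif peptide added (50 nM final); after 20 min binding at room temperature, polarization measured.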
Tb PFK inh = T. brucei PFK enzyme inhibition. O15648. T. brucei PFK, ADP-Glo luminescence. Potency, µM (series often up to 57.5 µM), actives largely listed as inhibitors. actives 0.17% (n = 330,000). AID 485367; active = well fitted inhibition curve with a large enough effect; inconclusive = small, poorly fitted or top-dose-only effect, or effect the other way; note: nearly all actives have a fitted effect of over 60% in size
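1.25 nM PFK with 0.5 mM F6P and 0.1 mM ATP in 0.1 M TEA pH 8.0, 5 mM MgCl2, incubated 45 min at room temperature; ADP measured by ADP-Glo luminescence; compounds titrated up to 57 uM.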
KCNH2 3.1 block = inhibitors of human KCNH2 3.1 potassium channel isoform. U2OS KCNH2 3.1, thallium flux FluxOr; stronger effect = lower value. activity change, % (tested at about 1.8 µM). actives 0.95% (n = 340,000). AID 720553;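 active = maximum activity change below -70%; inconclusive = maximum activity change from -70% to -50%; inactive = maximum activity change above -50%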;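 note: thallium influx rate constant from kinetic fluorescence after stimulation buffer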
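Channel expression came from 3.1 mutant virus (1.77 x 10^8 /mL) applied to suspended U2OS cells for 4 h. Flux was tracked with FluxOr dye plus Red40 quencher, and kinetic rate constants normalized to controls.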
hERG WT inh = inhibitors of human wildtype KCNH2 potassium channel; U2OS, BacMam KCNH2, thallium flux FluxOr; stronger effect = lower value; AID 720551; Q12809; activity change, % at 1.84 µM; actives 0.37% (n = 340,000);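 active = maximum activity change below -70%; inconclusive = maximum activity change between -70% and -50%; inactive = maximum activity change above -50%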
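U2OS cells were transduced with wild-type KCNH2 virus (2.03 x 10^8 / mL) for 4 h at room temperature, then cultured overnight at 37 C. Thallium flux was read with FluxOr dye. Rate constants were normalized to DMSO controls.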
Large screens that a line does not name were inactive. Most compounds without a hit are left out; they make up all but 1.2% or so of the library.

CCCCN(C)C(=O)c1nc2ccccn2c1CN1CCN(C/C=C/c2ccccc2)CC1	KCNH2 3.1 block -102
Cc1cc2c(c(=O)n1-c1ccccc1)C1O[C@](c3ccsc3)(Cc3cc(C#N)ccc31)O2	none (no result: TSG101-PTAP inh, KCNH2 3.1 block, hERG WT inh)
CCn1cc(C(=O)N[C@@H](CCSC)C(=O)NCCN2CCOCC2)c(=O)c2cc3c(cc21)OCO3	none
CC(C)CCNC(=O)c1cc2c(=O)n3ccccc3nc2s1	none
COc1cc(C)c2c(c1OC)C(=O)CC2	none (no result: Tb PFK inh)
CCOC(=O)N1CCC(N2Cc3cccc(C(=O)Nc4ccc(F)cc4)c3C2=O)CC1	none
CC/C(=N\NC(=O)CNC(=O)/C=C/c1ccc(OC)cc1)c1ccccc1	hERG WT inh -136.3
COc1ccc(NC(=O)Nc2ccc3c(c2)C(=O)N([C@H](C)CO)C[C@H](C)[C@@H](CN(C)S(=O)(=O)c2ccccc2)O3)cc1	KCNH2 3.1 block -97
CC1CCN(CCCNC(=O)COc2cc(=O)n(C)c3ccccc23)CC1	none
COc1ccc(C2C3=C(CC(C)(C)CC3=O)Nc3c2c(=O)n(C)c(=O)n3C)cc1OC (stereo not drawn)	none
N=c1c2c(n(Cc3ccc(Br)cc3)c3c1CCC3)CCCC2	KCNH2 3.1 block -78
CCOc1ccc(Nc2ncnc3c2cnn3C)cc1	none
CCCNC(=O)c1csc2c1CCCCC2	KCNH2 3.1 block -78.0
COc1ccc(CC(O)CC2c3c(cc4c(c3OC)OCO4)CCN2C)cc1 (stereo not drawn)	KCNH2 3.1 block -97.0
CCOC(=O)CN1C(=O)CN(c2ccc(C)cc2)C1=O	none
COc1cc(CN(C)C(C)C(=O)Nc2ccc([N+](=O)[O-])cc2Cl)ccc1OC(F)F (stereo not drawn)	KCNH2 3.1 block inconclusive, hERG WT inh -95
O=C(c1ccc(NC(=O)C2(c3ccccc3)CCOCC2)cc1)N1CCOCC1	none (no result: Tb PFK inh)
Cc1ccc(NC(=O)c2ccc(NCCN)c([N+](=O)[O-])c2)cc1	none
CCN1C(=O)[C@H]2[C@@H](c3ccc(C)cc3)N[C@]3(CCCN(Cc4cccn4C)C3=O)[C@H]2C1=O	none (no result: TSG101-PTAP inh, Tb PFK inh)
CCOC(=O)N1CCN(S(=O)(=O)N2CCCC(C(=O)NCCc3ccc(OCC)c(OCC)c3)C2)CC1 (stereo not drawn)	none
O=C(NNc1cc(N2CCCC2)nc(N2CCCC2)n1)c1ccc([N+](=O)[O-])cc1	KCNH2 3.1 block -90.3
CC1=CC(C)C(C(=O)O)C(C(=O)N2CCN(C)CC2)C1 (stereo not drawn)	none
OCCC1CN(Cc2ccc(F)cc2)CCN1CCc1ccccc1 (stereo not drawn)	KCNH2 3.1 block -79
COc1ccccc1Nc1ccc(NC(=O)c2cccc([N+](=O)[O-])c2C)cc1	none
CC(Cc1ccc(Cl)cc1)N1CCC(n2nccc2NC(=O)C2CCCC2)CC1 (stereo not drawn)	KCNH2 3.1 block -101
O=C(O)c1ccccc1-c1noc(-c2ccccc2F)n1	none (no result: TSG101-PTAP inh, KCNH2 3.1 block, hERG WT inh)
Cc1[nH]c(C)c(S(=O)(=O)Nc2cccc(Cl)c2C)c1C(=O)N1CCCC1	none
O=C(Nc1cccc(F)c1)/C(=C/c1ccco1)NC(=O)c1ccco1	none
COC(=O)c1ccc(C(=O)OC)c(NC(=O)CN(c2ccc3c(c2)OCO3)S(C)(=O)=O)c1	KCNH2 3.1 block -132.1
O=C(Cn1c(NCCCO)nc2ccccc21)c1ccc([N+](=O)[O-])cc1	KCNH2 3.1 block -73
CCc1ccc(CN2CCC(n3nccc3NC(=O)c3ccc4c(c3)OCO4)CC2)cc1	KCNH2 3.1 block -106, hERG WT inh inconclusive
O=C(O)Cn1c(CC(=O)N2CCCC2)nc2ccccc21	KCNH2 3.1 block -169.1
COc1ccccc1NS(=O)(=O)c1ccc(Cl)c(NC(=O)C(C)N2C(=O)c3ccccc3C2=O)c1 (stereo not drawn)	none
O=C(c1cc2ccccc2oc1=O)N(Cc1ccc(F)cc1)C1CCS(=O)(=O)C1 (stereo not drawn)	none
O=C(Cc1c(F)cccc1Cl)NCC(=O)OCc1ccccc1	none
C#Cc1ccc(CN2CCN(CCc3ccccc3)C(CCO)C2)cc1 (stereo not drawn)	KCNH2 3.1 block -74
CCc1cc2cc(C)cc(C)c2[nH]c1=S	KCNH2 3.1 block -95.9
CCCN1CCC(CCOc2ccccc2)(C(=O)OCC)CC1	none
C=CCSc1nnc(NC(=O)CCNC(=O)c2ccccc2Cl)s1	none (no result: TSG101-PTAP inh, Tb PFK inh)
CN(C(=O)c1ccc(NC(=O)Cc2cccc(NC(=O)C3CCN(C(=O)C4CCCC4)CC3)c2)cc1)C1CC1	none (no result: Tb PFK inh)
COc1cc(OC)c(NC(=S)NCc2ccc(F)cc2)cc1Cl	KCNH2 3.1 block -107
O=C(CN1C(=O)NC2(CCCC2)C1=O)N1CCN(c2ccc(C(F)(F)F)cc2[N+](=O)[O-])CC1	none (no result: Tb PFK inh)
CC1CCN(CCCCOc2ccccc2-c2ccccc2)CC1	KCNH2 3.1 block -80, hERG WT inh -71
CC(C)(C)OC(=O)[C@H](Cc1ccccc1)NC(=O)c1nc[nH]c1C(=O)N[C@@H](Cc1ccccc1)C(=O)OC(C)(C)C	KCNH2 3.1 block -70.1
O=Cc1cc([N+](=O)[O-])ccc1N1CCN(Cc2ccc3c(c2)OCO3)CC1	KCNH2 3.1 block -86, hERG WT inh inconclusive
COc1ccccc1NC(=O)C(C)OC(=O)C1CC(=O)N(c2ccc3c(c2)OCCO3)C1 (stereo not drawn)	TSG101-PTAP inh 28.2µM
C[C@@H]1CN([C@H](C)CO)C(=O)CCCn2nncc2CO[C@@H]1CN(C)C(=O)Nc1cccc2ccccc12	hERG WT inh -77.3 (no result: TSG101-PTAP inh, Tb PFK inh)
CN1CCC(OC(c2ccccc2)c2ccccc2)CC1	none
O=C(CN(Cc1ccccc1)S(=O)(=O)c1ccccc1)NC1CC1	hERG WT inh -159.1
CC1CCCC(C)N1CCCNC(=O)c1ccc2nc(N3CCCCC3)sc2c1 (stereo not drawn)	hERG WT inh -158
COc1ccc(CCNC(=O)Cn2c(=O)n(CC3CCCO3)c(=O)c3cc(OC)c(OC)cc32)cc1OC (stereo not drawn)	KCNH2 3.1 block -141
CCN(CC)c1ccc(N=Nc2nn(C)c(C)c2[N+](=O)[O-])cc1	hERG WT inh -124.9
CCc1cc(-c2onc(C)c2-c2cscn2)c(O)cc1OC	KCNH2 3.1 block -89.5
Cn1c(N)c(N=O)c(=O)n(C)c1=O	none
C[C@H](NC(=O)c1nc[nH]c1C(=O)N[C@@H](Cc1ccccc1)C(=O)OC(C)(C)C)C(=O)OC(C)(C)C	TSG101-PTAP inh inconclusive
CSc1ccc(CN2CCC(n3nccc3NC(=O)C3CCOC3)CC2)cc1 (stereo not drawn)	none
Cc1cc(O)c(C=O)c2c1C(=O)Oc1c(CO)c(O)c3c(c1O2)C(O)OC3=O (stereo not drawn)	Tb PFK inh 24µM
COc1ccc(CN2CCN(Cc3cccn3-c3ncccn3)CC2CCO)c(C)c1C (stereo not drawn)	KCNH2 3.1 block -74
Cc1cc(O)c(CN(C)C)c2c1C(=O)/C(=C/c1ccco1)O2	TSG101-PTAP inh inconclusive
Cc1cccc(NC(=O)c2ccc(NCCc3ccccc3)c([N+](=O)[O-])c2)c1	TSG101-PTAP inh inconclusive, KCNH2 3.1 block -189.5
COCCNC(=S)N(C)[C@H]1C[C@H]2c3cc(Oc4ccccc4C)ccc3CCN2C(=O)[C@H]1[C@H](C)O	none (no result: TSG101-PTAP inh, Tb PFK inh)
CCN1C=C(C(C)=O)C(=O)CC1	none (no result: Tb PFK inh)
Cc1cccc(NC(=O)CNC(=O)CSc2nnc(C(F)(F)F)n2C)c1C	KCNH2 3.1 block -185.6, hERG WT inh -130.3
CN1C(=O)C(C)(C)N(C(=O)c2cccc([N+](=O)[O-])c2)c2ccccc21	KCNH2 3.1 block -100
COc1ccc(-c2nc3ccccn3c2NCc2ccc3c(c2)OCO3)cc1	none
CO/N=C/c1ccc(N2CCN(C(=O)c3ccc(Cl)cc3Cl)CC2)c([N+](=O)[O-])c1	KCNH2 3.1 block -109
COCc1nc2oc3ccccc3c(=O)c2cc1C(=O)OC	none
